Screening data (PubChem)
Shown is part of a subset that was picked to be rich in hits.
CtBP-E1A blk = inhibitors of CtBP/E1A interaction. AlphaScreen GST-E1A/His-CtBP binding, 1536-well; stronger effect = lower value. activity change, % (no concentration beside the values). hit rate 0.49% among 340,000; in the data active = activity change below about -65%; inconclusive = mostly about -30% to -63%
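GST-E1A and His-tagged CtBP (125 nM each as 5X stock) were preincubated with pin-transferred compound for 2 h at 37 °C in the dark, then glutathione donor and nickel acceptor beads were added for 1 h before AlphaScreen reading.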
GALK inhibitor = galactokinase (human) inhibition; Purified GALK, Kinase-Glo residual ATP luminescence; Potency, µM (top dose mostly 57.5 µM), without a hit: at the top dose activity change, negative = inhibition, usual class: inhibitors; hit rate 0.007% among 270,000; AID 1868; also: potency is read from the fitted curve at half-maximal effect
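GALK at 5 nM final was combined with compound, 35 uM ATP and 100 uM galactose in HEPES pH8.0 with MgCl2 and DTT. The reaction ran one hour at room temperature before luminescent ATP detection.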
KDM4E inh = inhibitors of human JMJD2E histone demethylase | Potency, µM (titrated, usually from 57.1 µM), inactives show at the top dose activity change, negative = inhibition, actives largely listed as inhibitors | JMJD2E catalytic domain, FDH-coupled NADH fluorescence (FDH is formaldehyde dehydrogenase) | hit rate 1.6% among 230,000; active = well fitted inhibition curve with a large enough effect, not every such curve was filed as active; inconclusive = small, poorly fitted or top-dose-only effect, or another doubt; inactive = no such curve, though single readings can be large or run the other way;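 also: potency is read from the fitted curve at half-maximal effect; 0% = wells with enzyme and -100% = buffer wells without enzyme; nearly all actives have a fitted effect of over 50% in size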
Target sequence (B2RXH2 1-337 limits assumed): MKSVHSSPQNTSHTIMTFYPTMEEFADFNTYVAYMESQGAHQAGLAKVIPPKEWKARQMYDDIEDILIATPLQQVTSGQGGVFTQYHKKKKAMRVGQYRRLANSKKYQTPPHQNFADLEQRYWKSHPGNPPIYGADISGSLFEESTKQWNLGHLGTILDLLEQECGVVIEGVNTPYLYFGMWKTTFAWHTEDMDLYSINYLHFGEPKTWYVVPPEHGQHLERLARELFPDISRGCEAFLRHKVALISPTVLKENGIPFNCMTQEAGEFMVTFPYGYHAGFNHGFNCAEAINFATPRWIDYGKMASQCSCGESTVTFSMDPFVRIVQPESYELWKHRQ
Six1-Eya2 blk = inhibitors of human Six1/Eya2 interaction. Q15475+O00167. AlphaScreen GST-Six1/His-Eya2 binding, biochemical; stronger effect = lower value. activity change, % (concentration not given with the values). hit rate 0.56% among 360,000; in the data active = activity change below about -65%; inconclusive = mostly about -30% to -63%
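Compounds are tested against tagged Six1 and Eya2 proteins bridged by glutathione donor and nickel acceptor beads; after a one-hour incubation at 37 °C without light, AlphaScreen emission is recorded.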
Anesthetic bind = binds horse apoferritin like a general anesthetic | P02791 | apoferritin/1-aminoanthracene competitive binding, fluorescence | Potency, µM (doses to about 77.5 µM), inactives show top-dose activity change, negative = displacement, usual class: inhibitors | hit rate 0.074% among 350,000 | AID 485281; also: potency is read from the fitted curve at half-maximal effect; nearly all actives have a fitted effect of over 20% in size
Target sequence (P02791 2-175 limits assumed): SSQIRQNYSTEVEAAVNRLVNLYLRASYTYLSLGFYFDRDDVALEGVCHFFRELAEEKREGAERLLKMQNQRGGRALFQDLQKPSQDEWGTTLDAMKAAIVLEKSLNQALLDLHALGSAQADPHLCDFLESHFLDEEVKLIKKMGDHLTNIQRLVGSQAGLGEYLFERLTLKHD
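Horse-spleen apoferritin (10 uM) was mixed with 50% saturated 1-aminoanthracene in PBS, exposed to compounds for 10 min at room temperature, and read for fluorescence (ex 380 nm, em 535 nm). Competitive displacement was fitted with a four-parameter Hill equation.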
Eya2 inh = inhibitors of human Eya2 phosphatase activity. O00167. recombinant Eya2, OMFP fluorescence dephosphorylation (OMFP is methylfluorescein phosphate). Potency, µM (series often up to 76.9 µM), for inactives: at the highest dose activity, negative = inhibition, usual class: inhibitors. hit rate 0.006% among 330,000. AID 488837; also: potency is read from the fitted curve at half-maximal effect
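Eya2 protein (added as 0.2 uM solution) was preincubated with compound for 10 min at ambient temperature in 50 mM HEPES pH 7.5, 50 mM NaCl, 5 uM MgCl2, 0.05% BSA, 1 mM DTT. OMFP (added at 50 uM) then reacted 10 min; fluorescence read at 485/525 nm.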
Active calls of the source: *; ? = inconclusive; . = no result shown. Unless noted, calls follow the shape of the dose curve; as a rule, active = well fitted curve in the direction sought with a large enough effect; inconclusive = small, poorly fitted or top-dose-only effect, or another doubt; inactive = no such curve, though single readings can be large; an effect the other way counts as inactive or inconclusive. Unless noted, % is scaled to controls: 0 for no effect and ±100 for the full control effect.

SMILES	CtBP-E1A blk	GALK inhibitor	KDM4E inh	Six1-Eya2 blk	Anesthetic bind	Eya2 inh
CCN(CC)c1ccc(/C=N/NC(=O)CNC(=O)C2COc3ccccc3O2)c(O)c1 (stereo not given)	?	1%	.	-70*	63%	1%
CC(C)(C)c1nnc(N/N=C/c2ccccc2)n(N)c1=O	-7	0%	-5%	-1	-6%	-12%
COc1ccc(-c2ccc(C(=O)NCc3ccc(N(C)C)cc3)c3occc23)c(C)c1	-66*	.	.	-65*	.	.
CCN(CC)C(=O)C1=C(C)Nc2nc3ccccc3n2C1c1cccc(Cl)c1 (stereo not given)	.	.	.	.	-8%	.
COc1ccc(CC(=O)N2CCc3ccccc32)cc1	6	4%	-2%	13	-1%	-1%
O=C(CSc1cccc2cccnc12)N/N=C/c1ccc(F)cc1	?	.	?	-67*	-12%	-1%
CCN(CC)C(=O)c1sc2nc(-c3ccccn3)[nH]c(=O)c2c1C	-88*	.	.	-90*	.	.
Cc1cccc(NC(=O)CN2C(=O)N/C(=C/c3cc(C)n(-c4cccnc4)c3C)C2=O)c1	-12	-1%	18µM*	-1	3%	-9%
COc1cc(NC(=O)c2cccs2)c(OC)cc1NC(=O)Cc1ccccc1	-6	0%	.	-81*	-9%	1%
O=C(O)c1nn2c(C(F)(F)F)cc(-c3cccs3)nc2c1Cl	-67*	0%	-15%	-74*	1%	-3%
CC1(C)O[C@@H]2[C@@H](O1)C(c1ccccc1)(c1ccccc1)OP(=O)(O)OC2(c1ccccc1)c1ccccc1	.	.	-15%	.	.	.
CC(C)(C)C(=O)OCC(=O)C1CCC2C3CCC4=CC(=O)CCC4(C)C3CCC12C (stereo not given)	.	.	.	.	-19%	.
N#Cc1c(-n2ncnc2-c2ccccc2Cl)sc2c1CCCCC2	.	.	.	.	-14%	.
Oc1c(C(Nc2nc3ccccc3s2)c2ccco2)ccc2cccnc12 (stereo not given)	-16	7%	?	-73*	-22%	-5%
O=C(O)c1ccc2c(c1Nc1ccccc1)C(=O)c1ccccc1C2=O	?	0%	-28%	-66*	0%	-19%
CC1(C)Cc2[nH]c(=S)c(C#N)cc2CO1	-3	10%	13µM*	-1	-18%	0%
Cc1ccccc1C(=O)Nc1nnc(SCc2cc(=O)n3ccccc3n2)s1	.	.	.	.	-6%	.
CC(C)Oc1ccccc1/C=N/Nc1ccccc1[N+](=O)[O-]	-76*	-1%	3%	-72*	4%	-13%
CCOC(=O)c1c2c3c(c(Cl)ccc3[nH]c1=O)C(=O)c1ccccc1-2	-89*	-3%	6%	-76*	-14%	-1%
O=C(CCN1CCOCC1)N/N=C/c1cc(Br)cc(Br)c1O	-73*	0%	28µM*	-83*	116%	3%
CCOC(=O)N/N=C/c1ccc(N(CC)CC)cc1O	-5	-1%	28µM*	-13	1%	-2%
Cc1ccc(OC(=O)c2cc(-c3ccccc3)nc3ccc(C)cc23)cc1	.	.	.	.	0%	.
O=c1[nH]cnc2c1nc(Cl)n2C1OC(CO)C(O)C1O (stereo not given)	.	.	4%	.	-1%	.
COc1ccc(Cl)cc1N=C1NC(=O)CC(C(=O)Nc2ccccc2C(F)(F)F)S1 (stereo not given)	.	.	.	.	-17%	.
Oc1ccccc1C=NCCN1CCN(CCN=Cc2ccccc2O)C1c1ccccc1O (stereo not given)	-99*	.	.	-86*	.	.
SMILES	CtBP-E1A blk	GALK inhibitor	KDM4E inh	Six1-Eya2 blk	Anesthetic bind	Eya2 inh
Cc1ccc(N2CC3=C(C2=O)C(c2ccc(Br)cc2)NC(=O)N3C)cc1 (stereo not given)	.	.	.	.	-9%	.
COc1ccc(CCNc2ccc([N+](=O)[O-])cn2)cc1	-29	-1%	.	-5	-21%	-12%
COc1ccc(NC(=O)Cn2cnc3c(nc4n3CCCCC4)c2=O)c(OC)c1	.	.	.	.	-1%	.
O=[N+]([O-])c1ccc(NN=Cc2ccc(O)cc2O)nc1	-74*	.	.	-69*	.	.
CCCn1c(CNC(=O)c2ccc(F)cc2)nc2ccccc21	.	.	.	.	-5%	.
COc1cc2[nH]c(=S)nc(NCCc3ccc(S(N)(=O)=O)cc3)c2cc1OC	-90*	-1%	6%	-90*	-9%	3%
Cc1cc(C(=O)N/N=C/c2ccccn2)n[nH]1	.	3%	?	-8	-3%	5%
Cc1ccc(NC(=O)c2cc(S(=O)(=O)N3CCc4ccccc43)ccc2F)cc1Cl	.	.	.	.	-15%	.
Cc1ccc2nc(N3CCN(c4cccc(C)c4C)CC3)c3nnnn3c2c1	10	0%	3.5µM*	12	-9%	11%
COc1cccc(NC(=O)Cn2c(CCC(=O)O)ccc2-c2ccccc2)c1	-3	4%	?	-9	-6%	14%
COc1cc([N+](=O)[O-])cc(/C=N/NC(=O)C(C)Nc2cccc(C)c2)c1O (stereo not given)	?	0%	3.2µM*	-21	-10%	-4%
O=C(CSc1nc2ccccc2c(=O)[nH]1)c1ccc(O)c(O)c1	-2	-4%	25µM*	-20	0%	-1%
CN(C)c1ccc(C(CNS(=O)(=O)c2ccc(Br)cc2)N2CCCC2)cc1 (stereo not given)	.	.	.	.	3%	.
COC(=O)[C@]12CCCCC=C1N(Cc1ccc(Cl)cc1Cl)C(=O)[C@H](CC(=O)NCCc1ccccc1OC)C2	-6	.	.	-4	.	.
COc1ccc(C(=O)Nc2nc(-c3ccccn3)cs2)cc1S(=O)(=O)N1CCOCC1	.	.	.	-93*	.	-29%
O=C(NCc1ccccc1)[C@]1(C(F)(F)F)C[C@H](CCC2CCCCC2)CCCO1	.	.	.	.	4%	.
CC1C(=O)NN=C1C(=O)N/N=C\c1ccc(O)cc1O (stereo not given)	-11	0%	22µM*	-92*	-9%	-3%
Cc1ccc(/C(=N/Nc2ncnc3ccccc23)C(=O)O)cc1	-77*	8%	.	-84*	-8%	20%
CC(=O)N1CN(CCCn2ccnc2)Cc2c1sc1c2CCCC1	-11	-1%	204%	-6	-18%	2%
O=C(Cc1ccccc1)c1ccccn1	-5	.	.	-78*	.	.
O=C(CN1C(=O)NC2NC(=O)NC21)N/N=C/c1ccccc1O (stereo not given)	-90*	0%	?	-91*	34%	-4%
CCOc1ccc(NC(=O)Cn2c(=O)n(CC(=O)NCc3ccccc3Cl)c(=O)c3sccc32)cc1	.	.	.	.	-1%	.
